# ± gives the standard deviation.
# What was measured:
# Details in all cases: modulator concentration 10 µM
# [1] = tested on: RAW-Dual (murine macrophage reporter line); assay: NF-kB reporter (SEAP) activity fold change vs agonist alone; higher = enhanced NF-kB activity
# Procedure, shortened: (§1)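 Compound reached 10 μM final in each well by pin transfer, onto RAW-Dual murine macrophage reporter cells seeded at 50 000 per well in 384-well plates. After 1 hour at 37 °C, the cells were stimulated overnight with a PRR agonist. SEAP in the supernatant was read with QUANTI-Blue at 620 nm absorbance for NF-κB, and Lucia luciferase was read with QUANTI-Luc luminescence for IRF. Each signal was turned into fold change against the mean agonist-only control on the same plate, and two replicate plates were averaged with propagated errors.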
# [2] = tested on: RAW-Dual (murine macrophage reporter line); assay: IRF reporter (Lucia luciferase) activity fold change vs agonist alone; higher = enhanced IRF activity
# Procedure, shortened: as §1
# [3] = tested on: RAW-Dual (murine macrophage reporter line); assay: viability score (confluency relative to resting cells, overnight) (fraction); higher = more viable, active = viable (0.7 or more)
# Procedure, shortened: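 RAW-Dual macrophages in 384-well plates were treated overnight with compound at 10 μM final. IncuCyte imaging recorded confluency, and IncuCyte software built two confluency masks across every imaged well. The viability score expresses confluency relative to resting cells and was judged against a cutoff, which a compound met only if both masks exceeded 70% of resting cells.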
# [4] = agonist: CpG ODN 1826 0.5 ug/mL
Compound,"NF-kB reporter [1, 4]",NF-kB reporter ([1]; agonist: LPS 0.1 ug/mL),NF-kB reporter ([1]; agonist: MPLA […]),IRF reporter ([2]; agonist: 3'3'-cGAMP 10 ug/mL),IRF reporter ([2]; agonist: LPS 0.1 ug/mL),IRF reporter ([2]; agonist: MPLA […]),viability score [3]
Cc1ccc(OCC(=O)N2CCN(c3ccc(-n4cncn4)nn3)CC2)c(C(C)(C)C)c1,1.11 ± 0.13,0.971 ± 0.085,1.27 ± 0.037,0.964 ± 0.07,0.948 ± 0.099,0.87 ± 0.15,0.999 (active)
CN1CCN(c2ccc(-c3cccc(NC(=O)c4ccc5ccccc5c4)c3)nn2)CC1,0.162 ± 0.0099,0.745 ± 0.15,0.301 ± 0.11,0.664 ± 0.041,1.88 ± 0.75,1.85 ± 0.26,0.171 (inactive)
Cc1nc(-c2ccc(S(=O)(=O)N3C4CCC3CC(Oc3cccnc3)C4)cc2)co1 (stereo not given),1 ± 0.093,1.08 ± 0.086,0.94 ± 0.051,1.04 ± 0.077,1.14 ± 0.087,1 ± 0.092,1.01 (active)
O=C(CSc1nnnn1-c1ccccc1)NC12CC3CC(CC(C3)C1)C2,1.01 ± 0.09,0.967 ± 0.053,0.943 ± 0.059,0.96 ± 0.054,1.12 ± 0.24,0.933 ± 0.058,1.02 (active)
C[C@H]1[C@@H](OC(=O)CCC(=O)O)O[C@@H]2O[C@]3(C)CC[C@H]4[C@H](C)CC[C@@H]1[C@@]24OO3,1.02 ± 0.071,1.12 ± 0.11,0.95 ± 0.043,0.934 ± 0.11,1.11 ± 0.14,1.06 ± 0.25,1 (active)
CCOC(=O)OC(C)OC1=C(C(=O)Nc2ccccn2)N(C)S(=O)(=O)c2ccccc21 (stereo not given),1.12 ± 0.15,1.28 ± 0.25,0.995 ± 0.056,0.948 ± 0.029,1.37 ± 0.34,1.32 ± 0.12,0.989 (active)
Cc1noc(C)c1CCC(=O)N1CCCC(c2nnc(C(F)(F)F)o2)C1 (stereo not given),0.991 ± 0.12,1.06 ± 0.087,0.923 ± 0.042,0.988 ± 0.082,1.12 ± 0.1,1.02 ± 0.077,1.01 (active)
Cl.Cn1c(=N)n(CC(O)c2ccco2)c2ccccc21 (stereo not given),1.05 ± 0.061,1.09 ± 0.077,0.969 ± 0.069,1.22 ± 0.04,1.46 ± 0.21,1.3 ± 0.18,0.992 (active)
O=C(NC(Cc1cc(=O)[nH]c2ccccc12)C(=O)O)c1ccc(Cl)cc1 (stereo not given),1.4 ± 0.19,1.19 ± 0.21,0.968 ± 0.055,0.918 ± 0.03,1.32 ± 0.16,1.09 ± 0.16,0.992 (active)
COC(=O)C1=C(C)NC2=C(C(=O)CC(C)(C)C2)C1c1ccc(OC)c(O)c1 (stereo not given),1.02 ± 0.095,0.981 ± 0.055,1.01 ± 0.069,1.01 ± 0.077,1.13 ± 0.16,1.05 ± 0.065,1.01 (active)
Cc1onc(-c2ccccc2)c1-c1ccc(S(N)(=O)=O)cc1,1.64 ± 0.26,1.08 ± 0.4,1.25 ± 0.3,1.02 ± 0.031,1.02 ± 0.2,0.898 ± 0.11,0.98 (active)
COc1ccccc1S(=O)(=O)N1CC(Oc2nc3c(C(F)(F)F)cccc3s2)C1,0.935 ± 0.047,1.18 ± 0.097,1.38 ± 0.14,1.4 ± 0.15,1.43 ± 0.23,1.5 ± 0.4,1 (active)
CSc1ccc(C(=O)O)s1,1.02 ± 0.13,1.08 ± 0.09,1.03 ± 0.065,1.01 ± 0.21,1.03 ± 0.059,1.03 ± 0.15,1.01 (active)
Cn1c(=O)cc(N2CCC[C@@H](N)C2)n(Cc2ccccc2C#N)c1=O,1.19 ± 0.25,1.25 ± 0.28,2.23 ± 1.3,0.958 ± 0.031,1.3 ± 0.35,1.33 ± 0.26,0.99 (active)
COc1cc(Br)c(C=C(C#N)c2nn(-c3ccccc3)c(N)c2C#N)cc1OC,1.25 ± 0.1,1.09 ± 0.08,1.07 ± 0.1,0.936 ± 0.025,1.25 ± 0.24,1.18 ± 0.25,1.01 (active)
CC(NC(=O)C(=O)NN=Cc1ccc(Cl)cc1Cl)c1ccccc1 (stereo not given),0.967 ± 0.095,1.16 ± 0.077,0.953 ± 0.084,1.22 ± 0.051,1.39 ± 0.16,1.14 ± 0.11,0.991 (active)
COC1(CNC(=O)C2CCN(S(C)(=O)=O)CC2)CCSC1 (stereo not given),0.879 ± 0.04,0.875 ± 0.076,1.07 ± 0.1,0.946 ± 0.074,1.08 ± 0.15,1.22 ± 0.34,0.97 (active)
CC(=O)OCC(=O)NCCCOc1cccc(CN2CCCCC2)c1.Cl,1.14 ± 0.19,1.21 ± 0.23,0.924 ± 0.056,0.951 ± 0.039,1.42 ± 0.13,1.11 ± 0.1,0.99 (active)
c1ccc2oc(SCCCCSc3nc4ccccc4o3)nc2c1,0.959 ± 0.15,1.06 ± 0.11,0.949 ± 0.089,0.821 ± 0.037,1.2 ± 0.12,1.4 ± 0.15,1 (active)
CC=CCn1c(=O)c2c(nc3n2CC(C(C)(C)C)=NN3)n(C)c1=O,1.02 ± 0.092,1.09 ± 0.1,1.08 ± 0.11,1 ± 0.026,1.28 ± 0.2,0.943 ± 0.099,0.96 (active)
CC(=O)N1CCN=C1SCc1cccc(C(F)(F)F)c1,0.767 ± 0.06,0.698 ± 0.059,0.896 ± 0.029,0.572 ± 0.035,0.912 ± 0.068,0.88 ± 0.08,0.99 (active)
CCCCCCOc1ccc(OC(=O)c2ccc(OC)cc2)cc1,0.826 ± 0.073,0.856 ± 0.072,0.913 ± 0.089,0.95 ± 0.037,1.37 ± 0.21,1.62 ± 0.26,1.04 (active)
NNc1ncnc2scc(-c3ccc(Cl)cc3)c12,0.931 ± 0.071,0.867 ± 0.07,1.32 ± 0.42,0.333 ± 0.015,1.3 ± 0.15,1.48 ± 0.21,0.997 (active)
CCn1ccc(C(=O)N2CCN(c3cc(C(F)(F)F)nc(C)n3)CC2)n1,1.27 ± 0.098,1.07 ± 0.092,1.01 ± 0.05,0.637 ± 0.028,0.744 ± 0.035,0.839 ± 0.11,1 (active)
O=C(NCCN1CCOCC1)c1ccc(Cl)cc1,1.37 ± 0.2,1.13 ± 0.3,0.953 ± 0.055,0.95 ± 0.048,1.26 ± 0.43,1.01 ± 0.078,0.992 (active)
